The panel holds about 83,000 compounds, 20% with a hit somewhere; the sample as a whole holds those more often.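 Negative percent growth values reflect cell death: -40 means 40% of the cells present at the start died, and -100 means all died.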 A number with no mark means an inactive call. The source made the active and inactive calls. The calls were made as follows: active = growth percent below 10; inactive = the rest.

What all share (experiment): NCI-60 one-dose screen, 48 h (100 = growth as untreated, 0 = no growth, -100 = all killed)
In experiment [1] the test system is HT29 colon. Particulars: 10 µM unless noted.
Experiment [2] has as its system SNB-75 CNS. Particulars: 10 µM unless noted.
Experiment [3] has as its system SNB-19 CNS. Particulars: 10 µM unless noted.
The test system of experiment [4] is U251 CNS. Particulars: 10 µM unless noted.
The test system of experiment [5] is PC-3 prostate. Particulars: 10 µM unless noted.
Experiment [6] deals with UACC-62 melanoma. The following applies: 10 µM unless noted.
The test system of experiment [7] is LOX IMVI melanoma. The following applies: 10 µM unless noted.
Experiment [8] relates to SK-MEL-28 melanoma. Particulars: 10 µM.
Experiment [9] has as its system SK-MEL-2 melanoma. The following applies: 10 µM unless noted.
Experiment [10] relates to EKVX NSCLC. Particulars: 10 µM unless noted.
The test system of experiment [11] is SN12C renal. Particulars: 10 µM unless noted.
Experiment [12] concerns UO-31 renal. Particulars: 10 µM unless noted.
Experiment [13] concerns TK-10 renal. Particulars: 10 µM unless noted.
Experiment [14] deals with ACHN renal. The following applies: 10 µM unless noted.
The test system of experiment [15] is CAKI-1 renal. Particulars: 10 µM unless noted.
Experiment [16] deals with CCRF-CEM leukemia. The following applies: 10 µM unless noted.
Experiment [17] deals with MOLT-4 leukemia. The following applies: 10 µM unless noted.
In experiment [18] the test system is SR leukemia. Particulars: 10 µM unless noted.
Experiment [19] deals with SK-MEL-5 melanoma. Particulars: 10 µM unless noted.
The subject of experiment [20] is A498 renal. Particulars: 10 µM unless noted.

Regarding `Cc1cccc2c(=O)c3c(sc12)c(N1CCNCC1)nc1ccccc13`, the growth in experiment [1] was 6.4% (active); in experiment [2] it was 50%; in [3] it was 82.6%; in experiment [4], 59.9%; in experiment [5] it was 69.9%; in [6], 89.9%. Moreover, the growth in experiment [7] is 10.3%; in [8], 80.1%; in experiment [9] it was 98.2%; in experiment [10] it was 68.9%; in experiment [11] it was 69.8%; in experiment [12] it was 36.7%. Further, the growth is 86.3% in experiment [13]; 46% in experiment [14]; 54.8% in experiment [15]; 62.4% in experiment [16]; 33.8% in experiment [17]; -17% (active) in [18].

On to `COc1cccc(C2=NN3C(C2)c2ccccc2OC3c2ccc(/C=C3\SC(=O)NC3=O)cc2)c1` (configuration not stated), for which the growth was 111% in experiment [1]; 95% in [2]; 105% in experiment [3]; 102% in [4]; 91.8% in experiment [19]; 104% in experiment [6]. For the same compound, the growth in experiment [7] is 70.5%; in experiment [8] it was 104%; in experiment [9], 97.8%; in experiment [10], 85.4%; in experiment [11], 101%; in experiment [12] it was 73.2%. Also, the growth was 102% in [13]; 98.7% in experiment [14]; 96.4% in [15]; 88.6% in [20]; 97.1% in [16]; 96.9% in experiment [17]. The growth in experiment [18] is 120%.

Take `O=C(NCCCN1CCC(N2CCCCC2)CC1)C1=Cc2cc(Br)ccc2OC1`: the growth in experiment [1] was 17.9%; in experiment [2], 44.7%; in [3], 58.8%; in experiment [4], 37%; in experiment [5], 17.5%; in experiment [6], 53.6%. The growth is 31.3% in experiment [7]; 80.9% in experiment [8]; 35.5% in experiment [9]; 57.7% in experiment [11]; 21.8% in experiment [12]; 60% in experiment [13]. Also, the growth in [14] is 37.7%; in [15] it was 54.5%; in [20], 52.7%; in experiment [16], 27.4%; in [17], 11.9%; in experiment [18], 11.4%.

As for `CN(C)/C=C1\SC(=Nc2ccc(Cl)cc2)NC1=O`, the growth in experiment [1] is 110%; in [2] it was 96.4%; in experiment [3], 102%; in [4], 99.7%; in experiment [19], 97%; in experiment [6], 95.2%. Further, the growth in experiment [7] is 101%; in experiment [8] it was 101%; in experiment [9], 104%; in experiment [10], 95.6%; in experiment [11] it was 92.1%; in [12], 90.4%. Also, the growth in experiment [13] is 111%; in experiment [14] it was 103%; in experiment [15] it was 96.1%; in [20] it was 94.6%; in [16], 106%; in [17], 101%. Moreover, the growth in experiment [18] was 123%.

`O=c1oc2ccc(F)cc2c(=O)n1-c1ccc(F)cc1F`: the growth in [1] is 97.1%; in experiment [2] it was 2.33% (active); in [3], 38.1%; in experiment [4], 13.6%; in experiment [5] it was 16.1%; in experiment [6] it was 3.17% (active). For the same compound, the growth in [7] is 14.2%; in [8], 23%; in experiment [10], 93.5%; in [11], 24.9%; in experiment [12] it was 26%; in experiment [13], 10.4%. Besides, the growth in [14] is 36.3%; in [15] it was 16.4%; in experiment [20] it was -30.5% (active); in [16], 35.9%; in [17], 22.3%.

`CCN1CCN(C(=S)SCC(=O)Nc2nc3ccc(C)cc3s2)CC1`: the growth in experiment [1] was 102%; in experiment [2], 89%; in experiment [3] it was 102%; in [4] it was 110%; in experiment [5], 88.8%; in [7], 3.49% (active). Besides, the growth in experiment [8] was 108%; in experiment [9], 105%; in experiment [10] it was 122%; in [11], 99.1%; in experiment [12], 60.6%; in experiment [13] it was 111%. Moreover, the growth in experiment [14] was 103%; in [15] it was 87.2%; in experiment [20] it was 126%; in experiment [17], 111%; in experiment [18] it was 103%.

With `O=C(Nc1ccc(Cl)cc1F)c1cc(I)ccc1O`, the growth in [1] is 103%; in experiment [2] it was 16.5%; in [3], 18.9%; in experiment [4], 9.91% (active); in experiment [5], 44%; in experiment [6] it was -1.26% (active). The growth in experiment [7] was 19%; in experiment [8] it was 18.5%; in experiment [9], -19.3% (active); in [10], 77%; in [11], 29.5%; in experiment [12], 34%. Also, the growth was 15.8% in experiment [13]; 34.3% in experiment [14]; -28.2% (active) in experiment [20]; 29.9% in experiment [16]; 31.7% in experiment [17].

For the compound `O=c1oc2ccc(Br)cc2c(=O)n1-c1ccc(I)cc1F`, the growth in [1] was 40.1%; in experiment [2], -20.8% (active); in [3], 18.4%; in [4] it was 0.947% (active); in experiment [5] it was -0.134% (active); in experiment [6], -19.7% (active). In addition, the growth is 6% (active) in [7]; -2% (active) in experiment [8]; -32.6% (active) in experiment [9]; 12.5% in experiment [10]; -1.37% (active) in experiment [11]; 7.32% (active) in experiment [12]. Also, the growth in [13] was 7.64% (active); in experiment [14], 3.46% (active); in experiment [20] it was -70.2% (active); in experiment [16], 7.41% (active); in experiment [17] it was -26.3% (active).

For the origin of these results see PubChem BioAssay (NCI).
